The text below walks through data of article PMC11062922 (Nature Chemical Biology, 2023).

Where two headings read alike, the source gives them in different places.

Parameters in all cases: species or system human, MV4-11 + K-562 + COLO205 + SK-N-BE2 + OVCAR-8
Experiment [1] relates to ACVR1B. The note with it: read-out: apparent Kd; compound concentrations:100 nM and 1000 nM (sheet 'Samples'); n = 1.
Experiment [2] concerns MAPK14. The note with it: read-out: apparent Kd, n = 1.
For experiment [3], the system named is MAPKAPK2. As to conditions: read-out: apparent Kd; compound concentrations:100 nM and 1000 nM (sheet 'Samples'); n = 1.
Experiment [4] deals with PRKD2. The note with it: read-out: apparent Kd; compound concentrations:100 nM and 1000 nM (sheet 'Samples'); n = 1.
The subject of experiment [5] is TNIK. As to conditions: read-out: apparent Kd; compound concentrations:100 nM and 1000 nM (sheet 'Samples'); n = 1.
The subject of experiment [6] is ADCK1. The note with it: read-out: apparent Kd, compound concentrations: 100 nM and 1000 nM (sheet 'Samples'), n = 1.
In experiment [7] the test system is AKT1. The note with it: read-out: apparent Kd, compound concentrations: 100 nM and 1000 nM (sheet 'Samples'), n = 1.
The test system of experiment [8] is AKT2. The note with it: read-out: apparent Kd, compound concentrations: 100 nM and 1000 nM (sheet 'Samples'), n = 1.
The subject of experiment [9] is BTK. The note with it: read-out: apparent Kd; compound concentrations: 100 nM and 1000 nM (sheet 'Samples'), CATDS: 5.4009737115297697E-2; n = 1.
In experiment [10] the test system is CDC42BPG. As to conditions: read-out: apparent Kd; compound concentrations: 100 nM and 1000 nM (sheet 'Samples'), CATDS: 4.9090451053861402E-2; n = 1.
The subject of experiment [11] is CSNK1A1. As to conditions: read-out: apparent Kd; compound concentrations: 100 nM and 1000 nM (sheet 'Samples'), CATDS: 4.23666657347909E-2; n = 1.
Experiment [12] has as its system CSNK1E. As to conditions: read-out: apparent Kd; compound concentrations: 100 nM and 1000 nM (sheet 'Samples'), CATDS: 3.8720748933532501E-2; n = 1.
Experiment [13] has as its system CSNK1G3. As to conditions: read-out: apparent Kd; compound concentrations: 100 nM and 1000 nM (sheet 'Samples'), CATDS: 4.2624276708998099E-2; n = 1.
For experiment [14], the system named is IARS. The note with it: read-out: apparent Kd; compound concentrations: 100 nM and 1000 nM (sheet 'Samples'), CATDS: 4.0140361212157798E-2; n = 1.
For experiment [15], the system named is OPA1. The note with it: read-out: apparent Kd; compound concentrations: 100 nM and 1000 nM (sheet 'Samples'), CATDS: 4.7870015182345502E-2; n = 1.
For experiment [16], the system named is PIK3CD. The note with it: read-out: apparent Kd; compound concentrations: 100 nM and 1000 nM (sheet 'Samples'), CATDS: 0.15137185396719799; n = 1.
For experiment [17], the system named is PIM1. The note with it: read-out: apparent Kd, compound concentrations: 100 nM and 1000 nM (sheet 'Samples'), n = 1.
Experiment [18] has as its system PIM2. As to conditions: read-out: apparent Kd, compound concentrations: 100 nM and 1000 nM (sheet 'Samples'), n = 1.
Experiment [19] concerns RAB14. As to conditions: read-out: apparent Kd; compound concentrations: 100 nM and 1000 nM (sheet 'Samples'), CATDS: 4.5308660485802198E-2; n = 1.
For experiment [20], the system named is RPS6KA3. The note with it: read-out: apparent Kd; compound concentrations: 100 nM and 1000 nM (sheet 'Samples'), CATDS: 4.2284934101133903E-2; n = 1.
Experiment [21] relates to RPS6KA6. The note with it: read-out: apparent Kd; compound concentrations: 100 nM and 1000 nM (sheet 'Samples'), CATDS: 6.3682849838720093E-2; n = 1.
In experiment [22] the test system is SRC. As to conditions: read-out: apparent Kd; compound concentrations: 100 nM and 1000 nM (sheet 'Samples'), CATDS: 4.8588200967613397E-2; n = 1.
The test system of experiment [23] is STK3. The note with it: read-out: apparent Kd; compound concentrations: 100 nM and 1000 nM (sheet 'Samples'), CATDS: 4.1174689810954603E-2; n = 1.
For experiment [24], the system named is TAOK1. As to conditions: read-out: apparent Kd; compound concentrations: 100 nM and 1000 nM (sheet 'Samples'), CATDS: 5.56620194527895E-2; n = 1.
Experiment [25] relates to ADRBK1. The note with it: read-out: apparent Kd; compound concentrations: 100 nM and 1000 nM (sheet 'Samples'), CATDS: 2.4838233603700199E-2; n = 1.
For experiment [26], the system named is CDK16. The note with it: read-out: apparent Kd; compound concentrations: 100 nM and 1000 nM (sheet 'Samples'), CATDS: 6.3577465529015803E-2; n = 1.
Experiment [27] concerns CDK17. As to conditions: read-out: apparent Kd; compound concentrations: 100 nM and 1000 nM (sheet 'Samples'), CATDS: 3.37360280865171E-2; n = 1.
For experiment [28], the system named is CDK1. As to conditions: read-out: apparent Kd; compound concentrations: 100 nM and 1000 nM (sheet 'Samples'), CATDS: 2.7245131481605699E-2; n = 1.
Experiment [29] has as its system CDK2. The note with it: read-out: apparent Kd; compound concentrations: 100 nM and 1000 nM (sheet 'Samples'), CATDS: 4.36970242470427E-2; n = 1.
In experiment [30] the test system is CDK6. As to conditions: read-out: apparent Kd; compound concentrations: 100 nM and 1000 nM (sheet 'Samples'), CATDS: 3.4671115454836803E-2; n = 1.
For experiment [31], the system named is CDK9. The note with it: read-out: apparent Kd; compound concentrations: 100 nM and 1000 nM (sheet 'Samples'), CATDS: 2.7346087342078398E-2; n = 1.
Experiment [32] deals with CDKL5. As to conditions: read-out: apparent Kd; compound concentrations: 100 nM and 1000 nM (sheet 'Samples'), CATDS: 8.0435969039111696E-2; n = 1.
In experiment [33] the test system is CLK1. The note with it: read-out: apparent Kd; compound concentrations: 100 nM and 1000 nM (sheet 'Samples'), CATDS: 3.0051387692213001E-2; n = 1.
In experiment [34] the test system is CLK2. The note with it: read-out: apparent Kd; compound concentrations: 100 nM and 1000 nM (sheet 'Samples'), CATDS: 4.01054923107644E-2; n = 1.
Experiment [35] concerns CLK4. The note with it: read-out: apparent Kd; compound concentrations: 100 nM and 1000 nM (sheet 'Samples'), CATDS: 3.8689764998843801E-2; n = 1.
In experiment [36] the test system is DYRK1A. The note with it: read-out: apparent Kd; compound concentrations: 100 nM and 1000 nM (sheet 'Samples'), CATDS: 7.8363262326560101E-2; n = 1.
For experiment [37], the system named is GSK3A. As to conditions: read-out: apparent Kd; compound concentrations: 100 nM and 1000 nM (sheet 'Samples'), CATDS: 0.62281927903821299; n = 1.
Experiment [38] has as its system GSK3B. The note with it: read-out: apparent Kd; compound concentrations: 100 nM and 1000 nM (sheet 'Samples'), CATDS: 0.401572679379325; n = 1.
Experiment [39] has as its system ICK. The note with it: read-out: apparent Kd; compound concentrations: 100 nM and 1000 nM (sheet 'Samples'), CATDS: 0.15504301579156199; n = 1.
Experiment [40] relates to MAP2K1. As to conditions: read-out: apparent Kd; compound concentrations: 100 nM and 1000 nM (sheet 'Samples'), CATDS: 2.5511986591555801E-2; n = 1.
Experiment [41] relates to MAP2K2. The note with it: read-out: apparent Kd; compound concentrations: 100 nM and 1000 nM (sheet 'Samples'), CATDS: 2.5311950645342699E-2; n = 1.
In experiment [42] the test system is MAPK7. As to conditions: read-out: apparent Kd; compound concentrations: 100 nM and 1000 nM (sheet 'Samples'), CATDS: 2.4862770710026599E-2; n = 1.
In experiment [43] the test system is NQO1. The note with it: read-out: apparent Kd; compound concentrations: 100 nM and 1000 nM (sheet 'Samples'), CATDS: 3.3718961414702597E-2; n = 1.
Experiment [44] deals with PRKACG. The note with it: read-out: apparent Kd; compound concentrations: 100 nM and 1000 nM (sheet 'Samples'), CATDS: 4.2614442075595102E-2; n = 1.
Experiment [45] concerns PYGL. As to conditions: read-out: apparent Kd; compound concentrations: 100 nM and 1000 nM (sheet 'Samples'), CATDS: 2.55419672432197E-2; n = 1.
The test system of experiment [46] is RIOK2. As to conditions: read-out: apparent Kd; compound concentrations: 100 nM and 1000 nM (sheet 'Samples'), CATDS: 2.90661770930771E-2; n = 1.

For the compound `Nc1nc(-c2cccc(Cl)c2)c(-c2ccc3ncccc3n2)s1` [GW780159X], the potency estimated from few doses in experiment [1] is 1.63 nM; in experiment [2] (compound concentrations:100 nM and 1000 nM (sheet 'Samples')), 1440 nM; in [3], 1000 nM; in [4], 815 nM; in [5], 2040 nM.
As for `COc1cccc(C2=C(c3cn(C)c4ccc(Cl)cc34)C(=O)NC2=O)c1` [RO3300230-000], the potency estimated from few doses in experiment [6] (CATDS: 4.1233669692049897E-2) was 1860 nM; in experiment [7] (CATDS: 4.32167355318668E-2), 1650 nM; in experiment [8] (CATDS: 4.9283792774051899E-2), 1210 nM; in experiment [9] it was 993 nM; in [10], 1220 nM; in [11] it was 1730 nM. Moreover, the potency estimated from few doses in experiment [12] was 2230 nM; in [13], 1710 nM; in [14] it was 2010 nM; in experiment [2] (compound concentrations: 100 nM and 1000 nM (sheet 'Samples'), CATDS: 5.21130062125853E-2), 1070 nM; in experiment [15] it was 1290 nM; in experiment [16] it was 189 nM. Further, the potency estimated from few doses in [17] (CATDS: 5.1032643222322503E-2) was 1120 nM; in [18] (CATDS: 0.19635235530270301), 133 nM; in experiment [19] it was 1460 nM; in experiment [20], 1740 nM; in experiment [21], 723 nM; in experiment [22], 1250 nM. In addition, the potency estimated from few doses in [23] is 1870 nM; in [24], 935 nM.
In the case of `O=C(Nc1n[nH]c2nnc(-c3cccnc3)cc12)C1CC1.O=C(O)C(F)(F)F` [SB-675259-M], the potency estimated from few doses in [6] (CATDS: 3.00594248157054E-2) was 1030 nM; in experiment [25], 2130 nM; in experiment [7] (CATDS: 2.84891592844819E-2), 1240 nM; in [8] (CATDS: 2.9280872528565802E-2) it was 1130 nM; in experiment [26], 151 nM; in experiment [27], 726 nM. The potency estimated from few doses in experiment [28] was 1460 nM; in [29], 366 nM; in [30], 671 nM; in experiment [31] it was 1440 nM; in experiment [32], 87 nM; in [33] it was 1030 nM. Further, the potency estimated from few doses in [34] is 454 nM; in experiment [35], 498 nM; in experiment [36], 92.6 nM; in [37] it was 0.113 nM; in [38], 0.279 nM; in [39], 14.7 nM. Further, the potency estimated from few doses was 1890 nM in [40]; 1960 nM in [41]; 2120 nM in [42]; 727 nM in experiment [43]; 512 nM in [17] (CATDS: 3.8297140879790803E-2); 426 nM in [18] (CATDS: 4.1089094062549299E-2). The potency estimated from few doses in experiment [44] is 389 nM; in experiment [45] it was 1880 nM; in experiment [46], 1160 nM.
